Measured values as given in PubChem BioAssay (EPA / NIEHS).
Results filed as inconclusive are left out. The source made the active and inactive calls. Rule for the calls: active = hit-call score of the fitted dose curve at least 0.9, where 1 is the maximum; inconclusive = response in the unintended direction; inactive = score below 0.9.

Assays:
[1] = molecular target: Cellular tumor antigen p53 (Homo sapiens) (UniProt P04637); test: TOX21_p53_BLA_p2_ratio: Tox21 HCT-116 p53 Agonism Beta-lactamase Assay, Ratio, Phase 2 (AID 2283592)
Sequence of Cellular tumor antigen p53 (Homo sapiens) (P04637 whole entry, looked up): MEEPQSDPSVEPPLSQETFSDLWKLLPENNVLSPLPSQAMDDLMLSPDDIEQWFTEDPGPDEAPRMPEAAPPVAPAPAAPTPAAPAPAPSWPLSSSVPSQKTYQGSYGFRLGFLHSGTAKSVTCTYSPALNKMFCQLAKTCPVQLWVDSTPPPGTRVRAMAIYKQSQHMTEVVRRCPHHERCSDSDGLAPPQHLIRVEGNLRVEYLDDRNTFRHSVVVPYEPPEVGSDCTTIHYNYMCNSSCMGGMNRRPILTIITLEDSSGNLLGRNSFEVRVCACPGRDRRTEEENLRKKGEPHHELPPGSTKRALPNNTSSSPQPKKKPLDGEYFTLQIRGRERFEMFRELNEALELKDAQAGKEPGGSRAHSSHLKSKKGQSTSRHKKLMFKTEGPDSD
How it was run: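 Human colon HCT116 cells with an inducible p53 beta-lactamase reporter are exposed to test chemicals for 16 h at 37C. Reporter induction is read as the 460/530 nm emission ratio after CCF4-AM loading, normalized to DMSO.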

[2] = TOX21_p53_BLA_p3_viability: Viability Assessment in the Tox21 HCT-116 p53 Agonism Beta-lactamase Assay, Phase 3 (AID 2283593);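 note: cells exposed to compound for 16 h before reading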
How it was run: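 Cellular ATP was quantified by CellTiter-Glo luminescence, read after 30 min at room temperature. Beforehand, HCT116 cells (4000/well) received compound 5 h post-seeding, 217-fold diluted from DMSO, then incubated 16 h at 37C.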

[3] = molecular target: Cellular tumor antigen p53 (Homo sapiens) (UniProt P04637); test: TOX21_p53_BLA_p3_ratio: Tox21 HCT-116 p53 Agonism Beta-lactamase Assay, Ratio, Phase 3 (AID 2283596)
How it was run: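 HCT116 p53-bla cells (4000/well) given compound in DMSO (217-fold dilution) after 5 h, incubated 16 h at 37C. CCF4-AM substrate 2 h at room temperature; 460/530 nm emission ratio, gain fitted against DMSO.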

[4] = TOX21_p53_BLA_p4_viability: Viability Assessment in the Tox21 HCT-116 p53 Agonism Beta-lactamase Assay, Phase 4 (AID 2283597);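 note: hits lower the luminescence signal meaning cytotoxicity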
How it was run: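 Luminescent ATP readout (CellTiter-Glo, 30 min, room temperature) in the same wells as the p53 bla ratio. HCT116 cells were treated for 16 h at 37C with DMSO-dissolved compounds.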

[5] = molecular target: Cellular tumor antigen p53 (Homo sapiens) (UniProt P04637); test: TOX21_p53_BLA_p5_ratio: Tox21 HCT-116 p53 Agonism Beta-lactamase Assay, Ratio, Phase 5 (AID 2283599)
How it was run: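 Beta-lactamase reporter ratio (blue 460 nm over green 530 nm, 405 nm excitation) after 2 h CCF4-AM loading, in HCT-116 cells exposed 16 h at 37 C to compounds pinned at 217-fold dilution. Increases relative to DMSO baseline scored.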

[6] = TOX21_p53_BLA_p5_viability: Viability Assessment in the Tox21 HCT-116 p53 Agonism Beta-lactamase Assay, Phase 5 (AID 2283600)
How it was run: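 Seeded cells (4000/well) settle 5 h before compound addition. Plates then incubate 16 h at 37C, receive FRET substrate for 2 h, and finally CellTiter-Glo, with luminescence measured after a 30 min room-temperature incubation.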

[7] = molecular target: Cellular tumor antigen p53 (Homo sapiens) (UniProt P04637); test: TOX21_p53_BLA_p4_ratio: Tox21 HCT-116 p53 Agonism Beta-lactamase Assay, Ratio, Phase 4 (AID 2283601)
How it was run: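 Signal is the blue/green (460nm/530nm) ratio of cleaved versus uncleaved CCF4-AM substrate, read after 2 h substrate loading. Cells were HCT116 carrying the p53-responsive beta-lactamase reporter, dosed 16 h at 37C, 5% CO2; CellTiter-Glo measured in parallel.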

Measured: AC50

c1ccc(-c2cccc(-c3ccccc3)c2)cc1
inactive: [1] | [2] | [3] | [4] | [5] | [6] | [7]

COP(=S)(OC)Oc1cc(Cl)c(I)cc1Cl
active: [1] 73.9 µM | [3] 75.1 µM | [7] 87.3 µM
inactive: [2] | [4] | [5] | [6]

C[C@H]1C(=O)O[C@@H]2CCN3CC=C(COC(=O)[C@](C)(O)[C@]1(C)O)[C@H]23
inactive: [1] | [2] | [3] | [5] | [6] | [7]

CCOP(=S)(OCC)Oc1ccc(Cl)cc1Cl
inactive: [1] | [2] | [3] | [5] | [6] | [7]

O=C(CBr)c1ccc(O)cc1
inactive: [1] | [2] | [3] | [4] | [5] | [6] | [7]

OCC(c1ccc(Cl)cc1)c1ccc(Cl)cc1
active: [1] 80.1 µM | [4] 71.1 µM | [5] 86.8 µM | [6] 70.4 µM | [7] 85.2 µM
inactive: [2] | [3]

CCC[CH2][Sn]([CH2]CCC)([CH2]CCC)[CH2]CCC
active: [2] 20.2 µM | [3] 29.6 µM | [4] 42.2 µM | [5] 44.3 µM | [6] 41 µM | [7] 68.7 µM
inactive: [1]

C=CCc1ccccc1O
inactive: [1] | [2] | [3] | [5] | [7]

CC(c1ccc(O)cc1)c1ccc(O)cc1
inactive: [1] | [2] | [3] | [5] | [6] | [7]

CCCCC(CC)C(=O)Cl (stereo not drawn)
inactive: [1] | [2] | [3] | [5] | [6] | [7]

Clc1cc(C(Cl)(Cl)Cl)cnc1Cl
inactive: [1] | [2] | [3] | [5] | [6] | [7]

O=C(NC(=O)c1c(F)cccc1F)Nc1cc(Cl)c(F)c(Cl)c1F
inactive: [1] | [2] | [3] | [4] | [5] | [6] | [7]

OC(c1ccc(Cl)cc1)(c1ccc(Cl)cc1)c1cccnc1
inactive: [2] | [3] | [6]
active: [1] 44.3 µM | [4] 60.5 µM | [5] 72.5 µM | [7] 70.9 µM

N#CCCC(Br)(C#N)CBr (stereo not drawn)
inactive: [1] | [2] | [4] | [7]
active: [3] 70.8 µM

Cc1cc(SCc2sc(-c3ccc(C(F)(F)F)c(F)c3)nc2C)ccc1OCC(=O)O
active: [1] 54.1 µM | [2] 35.3 µM | [3] 48.2 µM | [4] 11.9 µM | [5] 70.2 µM | [6] 40.6 µM | [7] 54.2 µM

Cl[C@H]1OCCO[C@@H]1Cl
inactive: [1] | [2] | [3] | [4] | [5] | [7]

C=CCN=C=S
inactive: [1] | [2] | [3] | [4] | [5] | [6] | [7]

CCOC(=O)C(SP(=S)(OC)OC)c1ccccc1 (stereo not drawn)
inactive: [1] | [2] | [3] | [5] | [6] | [7]

C=CCCl
inactive: [1] | [2] | [3] | [5]

O=NN1CCOCC1
inactive: [1] | [2] | [3] | [4] | [5] | [7]

O=C(NC(=O)c1c(F)cccc1F)Nc1cc(Cl)c(OC(F)(F)C(F)C(F)(F)F)cc1Cl (stereo not drawn)
inactive: [1] | [2] | [3] | [4] | [5] | [6] | [7]

Cc1cccc(N=Nc2ccc(N(C)C)cc2)c1
inactive: [1] | [2] | [3] | [4] | [5] | [7]

CC(C)(C#N)N=NC(C)(C)C#N
inactive: [1] | [2] | [3] | [5] | [6] | [7]

CCOc1ccc(N)cc1
inactive: [1] | [2] | [3] | [4] | [5] | [6] | [7]

O=S(=O)(c1ccc(Cl)cc1)c1cc(Cl)c(Cl)cc1Cl
inactive: [1] | [2] | [3] | [5] | [6] | [7]

COC(=O)Nc1cccc(OC(=O)Nc2cccc(C)c2)c1
inactive: [1] | [2] | [3] | [4] | [6]

CS(=O)(=O)c1ccc(C(=O)C2C(=O)CCCC2=O)c(Cl)c1COCC(F)(F)F
inactive: [1] | [3] | [5] | [6] | [7]

CC(C)[N+](=O)[O-]
inactive: [1] | [3] | [4] | [5] | [6] | [7]

CC(C)C(C)(N)C#N (stereo not drawn)
inactive: [1] | [2] | [4] | [5] | [7]
